Reference: the supplement of paper PMC11417369
± gives the standard deviation of the averaged measurements. Over roughly 25,000 sequences, “ln(normalized median fluorescence intensity)” has its median near 8.6; the highest 2% begin near 10. For the sample, the highest values were picked, then their nearest neighbours and some sequences at random.

test system: PfAP2-EXP AP2 domain (GST-tagged); assay: gcPBM binding intensity (ln(normalized median fluorescence intensity)); higher = stronger DNA binding
Outline: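 For binding intensity, the highest Masliner-normalised natural-log median intensity across replicate spots of either probe orientation was taken. Protein bound to the array was stained with Alexa488 anti-GST antibody and scanned at 488 nm. The protein, GST-tagged P. falciparum DNA-binding domains from E. coli at about 25 μg on average, had been applied for 1 h to an Agilent 4 × 180k array of primer-extended double-stranded 36-bp intergenic genomic probes and negative controls.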

Row | Sequence | gcPBM binding intensity (ln)
1 | ACATTTATTTTGAATGGTACACTATTATTATGAAAT [XGTACX_site4384] | 8.36 ± 0.38
2 | ATAATATTAGTAAACACACTCAAATTATATATGATA [CACACA_site5721] | 8.28 ± 0.59
3 | TATTTTACTTTAAAAATGGAAAAAAAAAAGAATATT [CACACA_negctrl_site1360] | 8.38 ± 0.47
4 | ACAAGAACAGAACGTACACACACATATATATATATA [CACACA_site9143] | 9.97 ± 0.39
5 | TACAGATATAAACACACACACATATATATATATATA [CACACA_site4846] | 10.2 ± 0.48
6 | ATTTAAAAAAAAACGGAATTTTTTTTTTTTTTAAAG [XGTACX_negctrl_site91] | 8.06 ± 0.51
7 | CATACAGACGAACACACACACATATAAATATAAATA [CACACA_site6443] | 8.74 ± 0.55
8 | ATATTTTTTTTCTACACACATACAAATATATATTAT [CACACA_site2359] | 8.97 ± 0.46
9 | AAAATTAAAAATTACTGTACGTATTAGAGAATAAAT [XGTACX_site2567] | 8.53 ± 0.32
10 | TATTCCCCCCAACACACACACACACCGACATACCAC [CACACA_site8723] | 10.2 ± 0.23
11 | ACATATTTTATTTTTTGTACACATATATTATTTTTT [XGTACX_site6528] | 8.99 ± 0.42
12 | AATGAAAGGATGCTGTGTACATATATATATATATAT [XGTACX_site7901] | 10.2 ± 0.49
13 | AAATGCGCCATGTGTACACATATATATATATATATA [CACACA_site4649] | 10.3 ± 0.33
14 | GCCATAAAAATATATACACACATAAAAAAAAATTAT [CACACA_site1176] | 8.36 ± 0.53
15 | AAATATACATACATATGTACATATATATATATATAT [XGTACX_site8202] | 10.1 ± 0.45
16 | AAAAAACACGGACACACACACATATACATACATACA [CACACA_site5470] | 9.07 ± 0.3
17 | TACAAAAAAAAATAAAATACATATATATATATATAT [XGTACX_negctrl_site608] | 10.3 ± 0.18
18 | GTACACATATAGTAATAATTTTATTATATTTTTTTG [CACACA_negctrl_site843] | 8.46 ± 0.3
19 | TCTGGCATATAATATTGTACACATATATATATATAT [XGTACX_site8182] | 10.2 ± 0.33
20 | TTTATTATCTTATTCACACACATATATATATATATA [CACACA_site2869] | 10.2 ± 0.41
21 | GTATATATATATATATATATATATTTTTATTTATTT [CACACA_negctrl_site589] | 8.65 ± 0.18
22 | TAAAATGTACAGGACGCACACACATATATATATATA [CACACA_site3673] | 10.1 ± 0.22
23 | ATATATATATATGTGTGTACTTAAAAATATAATGCA [XGTACX_site7753] | 10.2 ± 0.14
24 | TACATGCATTTCTCATGTACATAATTTTCCCATATT [XGTACX_site5158] | 8.81 ± 0.4

Row | Sequence | gcPBM binding intensity (ln)
25 | TTAATCCTTTTTAAAAGTACACATATATATATATAT [XGTACX_site962] | 10.2 ± 0.38
26 | TATATATACATACATACACACATATATATATATATT [CACACA_site4110] | 8.71 ± 0.4
27 | AATGTACAAATACGTACACACATATATATATATATA [CACACA_site1542] | 10.1 ± 0.42
28 | TGGTTTCAATAATTAATAAAATATATTATTGTGAAA [CACACA_negctrl_site442] | 7.95 ± 0.41
29 | TAAAAGAAATATACATGTACATAAATATATATATAT [XGTACX_site1276] | 9.86 ± 0.2
30 | AATAATTTTTTAAACACACACACATATATATATATA [CACACA_site95] | 10.1 ± 0.3
31 | ATTTTTAAATACAGTACACACATGGGTTTAAATTAT [CACACA_site2884] | 8.63 ± 0.38
32 | AAAAAAAACGGACACACACACATACCCATACATACA [CACACA_site5574] | 8.78 ± 0.49
33 | GCATATATTATATATTTATTTATTTTTTTTTTTTAA [GTGCAC_negctrl_site193] | 8.32 ± 0.46
34 | TTATTGTAAATATATGCATGTGCAAAATGAAAAAAA [TGCATGCA_site399] | 9.07 ± 0.18
35 | CTAACAACCAAACGCACACACACAAAAAAAAAAATA [CACACA_site400] | 8.48 ± 0.42
36 | ATTCATTTTTTGGGGGGTACACCCTTTTAAACATTT [XGTACX_site4797] | 10.3 ± 0.48
37 | AGAGAAGAAAACAAAACACACACATATATCTTAATA [CACACA_site8699] | 8.63 ± 0.71
38 | AATTATTTACCCTATACACACAAAACACGCTAAAAA [CACACA_site1211] | 8.79 ± 0.43
39 | ACAAAAGGGGAATACACACACATATATATATATATA [CACACA_site2215] | 10.2 ± 0.52
40 | AAAAAAATAATATAAATAATGAAAAGATATAAATAA [GTGCAC_negctrl_site432] | 8.54 ± 0.35
41 | ATACGATTGAAACATTGTACATGAATATAAAAAAAT [XGTACX_site5704] | 8.88 ± 0.47
42 | CACCCACACCAACACACACACATATATAATATATAT [CACACA_site595] | 8.81 ± 0.39
43 | ATAAATAAATAAATACGTACATATATATATATATAT [XGTACX_site8838] | 9.98 ± 0.38
44 | TTATAATAAATATATAAAAAAAAAAAAAAAAAAAAA [CACACA_negctrl_site1639] | 7.97 ± 0.23
45 | AATAAATTGAAACACACACACACATATATATATATA [CACACA_site848] | 10.2 ± 0.32
46 | TATTTTGTATTCATTTGTCACATATAATAGATAGGA [TGCATGCA_negctrl_site9] | 8.69 ± 0.32
47 | CCACACTTAAAATACACACACACCAAAAAAAAAAAA [CACACA_site2709] | 8.43 ± 0.37
48 | AAAAAAAATATACATACATGCATACATAAGTTTCTA [TGCATGCA_site998] | 8.49 ± 0.24

Row | Sequence | gcPBM binding intensity (ln)
49 | AATGACAACCTTGTCACACATATATATATATATATA [CACACA_site5977] | 10.2 ± 0.4
50 | TTTTAATGAAAACACACACACACATATATATATATA [CACACA_site5295] | 10.3 ± 0.11
51 | TATACATATTATATATGTACACATATTATATGTATA [XGTACX_site5851] | 8.27 ± 0.15
52 | ATTTATATATATATAGGTACACATATTTATATATAA [XGTACX_site8487] | 8.23 ± 0.2
53 | TATATGACAAGATAAAGTACAAATTTGTATATATAT [XGTACX_site3027] | 8.97 ± 0.25
54 | AAAAATTTATTTTTAGGTACACAATTGAATTATTTA [XGTACX_site7008] | 8.16 ± 0.27
55 | ATATATATATATTTATGTACATATTATTTATTCTTT [XGTACX_site6567] | 9.94 ± 0.17
56 | AATGGTAATCCACATACACACACACCGACACATATA [CACACA_site8876] | 8.72 ± 0.49
57 | ATATATATATATAACACACGCAAAAAAATTAAATAA [CACACA_site1400] | 9.96 ± 0.11
58 | AAGAAAAGTAAATATGCATGTAGGGTAGGTTATTTT [TGCATGCA_site46] | 8.94 ± 0.23
59 | AAAAAAAAAAAAAAAACACACATGTATACTAGAATA [CACACA_site7108] | 8.67 ± 0.31
60 | AAAAAAAAAAAACACACACACACACCCATACATACA [CACACA_site707] | 8.65 ± 0.56
61 | ATATATATATATATATGTACATATTTTATAACTGTA [XGTACX_site5395] | 10.2 ± 0.33
62 | ATATATATATATATAGTGCATAAAATAAGTTTCTAA | 10.2 ± 0.28
63 | ATTTAGAAAAATAAAACACACATATATATGTAAATA [CACACA_site4113] | 8.66 ± 0.48
64 | AATATAATATAATGCACACATAAAACAAAAAAAAAA [CACACA_site3012] | 8.82 ± 0.47
65 | TATATATATATATGATGTACACATTTTATTATTTGT [XGTACX_site1147] | 9.94 ± 0.31
66 | TGTCATTTAATTTTTTGTACGAAAAAAACATATAAA [XGTACX_site4952] | 8.6 ± 0.24
67 | AAAATAATAAATAAATGTACATATATATATATATAT [XGTACX_site3078] | 10.2 ± 0.47
68 | TGAAAAAATATAATTTGTACATATCAGGCAAAAATG [XGTACX_site1824] | 8.68 ± 0.38
69 | TTTTTTTTTTCTCCTGCATGCAGCATTTATATATTA [TGCATGCA_site390] | 10.3 ± 0.13
70 | ATATATATATATATATGTACGTATTCATAAACAACA [XGTACX_site4282] | 10.2 ± 0.6
71 | TCATAAATTAAACAAACACACACGTTCTTTTATTTA [CACACA_site713] | 8.38 ± 0.33
72 | AATATAAACACAAACACACACATATAGATTTATATA [CACACA_site6263] | 8.55 ± 0.38

Row | Sequence | gcPBM binding intensity (ln)
73 | GTTATAAATGCATATACACACATACGTACATACATA [CACACA_site7655] | 8.79 ± 0.23
74 | AAAAAAAAGGAAAATAAAAATAAAAAAAAATAATAA [XGTACX_negctrl_site601] | 8.53 ± 0.52
75 | ATTACATGATATATCACACACACATATAGATATATA [CACACA_site7352] | 8.65 ± 0.44
76 | AATACATACATACATACATGCATATATATATATATA [TGCATGCA_site462] | 10.2 ± 0.14
77 | ATATTCAATATATTATGTACACATATATGAGGATAT [XGTACX_site7019] | 8.65 ± 0.41
78 | TCTTAAAATATATAGGTGCAAAAAAAAAAAAAAAAA | 8.31 ± 0.13
79 | TTTAATCATATGTTATATAATAAGCCCCCCCCCCAA [CACACA_negctrl_site486] | 11 ± 0.12
80 | TAAAAAATTTTATATTCACACACATATATATATATA [CACACA_site8109] | 10.1 ± 0.31
81 | ATACATATATAAATACGTACATATATAATTATATAT [XGTACX_site8178] | 8.55 ± 0.3
82 | GAATAAAAAATATATGTGCACATATAAACTTAAAAT [GTGCAC_site9554] | 8.9 ± 0.3
83 | ATATATATATATATGTGTACATATTTTTTTGAAGTG [XGTACX_site248] | 10.1 ± 0.29
84 | ATATGATAAATTATATGTACTTAAAATATATTATAA [XGTACX_site5904] | 8.26 ± 0.18
85 | ATATATATATATATATGTACATATATTTATTTATTG [XGTACX_site6267] | 10.2 ± 0.3
86 | TATATATATATATGTACACACACACCGATAAATAAA [CACACA_site8041] | 10.21 ± 0.085
87 | TCAAAAAAGACACACCGTACATACTATTTGGACAGG [XGTACX_site7699] | 8.51 ± 0.36
88 | ATATATATATATATATGTACATATATTTGTAATGTC [XGTACX_site8074] | 10.2 ± 0.43
89 | ATAAATATAAATATATGTACATATATATATATATAT [XGTACX_site7433] | 10.2 ± 0.15
90 | TATATAAATATAATATGTACATATAATATGTATATA [XGTACX_site8120] | 8.36 ± 0.26
91 | TATTTATATTTATACACACACACAAAAAAAAAAAAA [CACACA_site6817] | 8.36 ± 0.57
92 | AAAGGAAAAGTTGACTGTACATAAGTAAAAAATAAT [XGTACX_site788] | 9.15 ± 0.42
93 | TTTAATTTTCCCTTCACACATAATATATATCTGTAT [CACACA_site5370] | 8.7 ± 0.43
